# Bioassay records (PubChem BioAssay)
# Only some compounds are listed: those with a hit (about 2.7% of all), similar ones and a draw of the others.
# CF NFkB block = inhibitors of cystic fibrosis induced NF-kB. KKLEB NF-kB-GFP reporter, PAF-induced, GFP fluorescence overnight. inhibition, % at 5 µM. hit rate 0.86% among 360,000;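 active = at least 50% inhibition at 5 µM, scaled per plate between neutral and stimulator controls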;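 also: PAF is a Pseudomonas aeruginosa culture filtrate used as stimulus; plate controls were PAF-stimulated DMSO wells for no effect and unstimulated DMSO wells for full effect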
# KKLEB tox = CF airway cell cytotoxicity counter-screen; KKLEB CF airway cells viability, ATPlite luminescence, overnight; active compounds read low; cells stimulated with P. aeruginosa culture filtrate; activity change (cytotoxicity), % at 5 µM; hit rate 0.36% among 360,000; AID 602141;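 active = corrected activity change at or below -50% at 5 µM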
# HIF-2a block = inhibitors of HIF-2a. hit rate 0.72% among 360,000. 786-0 RCC cells HIF-2a reporter, luciferase luminescence, overnight. inhibition, % at 18.8 µM;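 active = inhibition of the luminescence signal of 40% or more relative to plate controls, in a single-dose primary screen at 18.75 µM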
# Peg3 prom inh = reduces Peg3 promoter-driven luciferase expression in HeLa; HeLa PEG-Prom luciferase reporter, luminescence, overnight; inhibition, % at 20 µM; hit rate 1.7% among 360,000; AID 588405;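 active = inhibition of at least 50% at 20 µM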
# MITF TRPM1 inh = reduces MITF-dependent TRPM1 promoter luciferase signal. SK-MEL-5 TRPM1 promoter luciferase, 24 h. inhibition, % at 12.5 µM. hit rate 0.83% among 330,000;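 active = mean inhibition across replicates of 60% or more, whatever share of single replicates reaches that level; inconclusive = some that reach 60%, reason not given; inactive = mean inhibition across replicates below 60%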
# Shn3 inh set2 = reduces Shn3 3'UTR luciferase signal in osteoblasts. Clone20 osteoblast Shn3 3'UTR firefly luciferase, 24 h. inhibition, % at 12.5 µM. hit rate 0.52% among 360,000. AID 588674;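 active = mean inhibition of at least 75% with every replicate also reaching 75%; inconclusive = mean inhibition at least 75% but some replicate below; inactive = mean inhibition below 75%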;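 also: 0% = median of neutral control wells and 100% = pilot-screen positive control compound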
# Starred values were filed as active, the others as inactive; ? = inconclusive; . = no result shown.
SMILES,CF NFkB block,KKLEB tox,HIF-2a block,Peg3 prom inh,MITF TRPM1 inh,Shn3 inh set2
N=c1c2c(ncn1CCCO)Oc1c(ccc3ccccc13)C2c1ccccc1 (configuration not stated),8,-7,-9,73*,33,-2
COC(=O)N1C(=O)[C@](c2ccc(Cl)cc2)(C(C)C)N1C(=O)OC,66*,-14,23,31,19,50
CCOCCCNC1=C(Cl)C(=O)c2ccccc2C1=O,0,1,30,-93,30,-12
CCCc1cnc(Nc2nc(C(N)Cc3ccc(C(F)(F)F)cc3)cs2)nc1 (configuration not stated),17,-7,27,96*,.,-7
Cc1nnc(NC(=O)CSc2ncnc3scc(-c4ccccc4)c23)s1,17,1,23,12,8,-4
Nc1cccc(-c2nc3cc(S(=O)(=O)c4ccc5oc(-c6cccc(N)c6)nc5c4)ccc3o2)c1,-10,9,-5,73*,55,46
O=c1ccc2ccccc2c2ccccc12,65*,3,95*,103*,.,60
C[C@@H]1Cn2cnc(C(=O)N[C@@H](Cc3c[nH]c4ccccc34)C(=O)OC(C)(C)C)c2C(=O)N1,18,-17,-8,20,.,-7
O=C(Nc1ccc2nc(-c3ccccc3)[nH]c2c1)c1ccco1,-36,8,-226,-244,-76,-145
CCCCCCCCCCCCCCCC[N+](C)(C)CCN(Cc1ccc(OC)cc1)c1ncccn1,7,18,86*,105*,103*,77
CN1CCCC(CN2c3ccccc3Sc3ccccc32)C1 (configuration not stated),8,0,-4,-10,-19,6
Cc1ccc(NS(=O)(=O)c2cc(-c3n[nH]c(=O)c4ccccc34)ccc2C)cc1,18,-21,26,62*,6,31
CCSc1ncc(Cl)c(C(=O)Nc2ccccc2Cl)n1,-19,4,-52,-8,-1,-28
CCN1CCc2c(sc(NC(=O)c3ccc(S(=O)(=O)N4CCOCC4)cc3)c2C(N)=O)C1,-42,3,12,5,-2,3
COC(=O)c1cc(=O)n(CCc2ccccc2F)c(=Nc2ccc(F)c(Cl)c2)s1,36,-28,91*,91*,.,80
O=C(NCc1cccc(Cl)c1)c1ccc(N2CC3CC(C2)c2cccc(=O)n2C3)c(NC(=O)c2cccnc2)c1 (configuration not stated),0,7,15,4,-5,4
COc1ccc(-c2cc(=O)oc3c(C)c(OCC(=O)N(C)C)ccc23)cc1,-28,5,26,21,-5,2
Cc1nc2nc(C)c(CCC(=O)NC(C)c3ccc4c(c3)OCCO4)c(C)n2n1 (configuration not stated),-7,5,-12,-11,0,-27
c1coc(-c2cc3nc(NC4CCCCC4)ccn3n2)c1,20,-11,-252,-311,.,-73
COc1ccc(OCc2cc(=O)c3ccc4c(c3o2)C=CC(C)(C)O4)cc1OC,11,20,-7,1,2,14
O=C1Nc2cc(C(=O)NCCN3CCCCCC3)ccc2S/C1=C\c1ccccc1,19,-4,4,94*,96*,16
NC(=S)NN=C1c2cc(OCCN3CCOCC3)ccc2-c2ccc(OCCN3CCOCC3)cc21,-51,-38,19,107*,79*,22
COc1ccc(NC(=O)CSc2nc(C)cs2)c([N+](=O)[O-])c1,22,-17,-61,-43,-23,-7
Cc1ccc(C(=O)Cn2c(=N)n(CCN3CCOCC3)c3ccccc32)cc1,-4,3,-62,-23,7,-8
O=S1(=O)CC(N2CCCC2)CN1Cc1cn(Cc2cccc(Cl)c2)nn1 (configuration not stated),.,.,0,.,.,.
SMILES,CF NFkB block,KKLEB tox,HIF-2a block,Peg3 prom inh,MITF TRPM1 inh,Shn3 inh set2
CNC(=O)C[C@H]1C(=O)N(CCc2ccccc2)C[C@@H]1CSC,1,-6,14,12,.,-25
COc1ccc(S(=O)(=O)NNS(=O)(=O)c2ccc(OC)c(OC)c2)cc1OC,-11,-7,-3,-2,.,-13
Cc1cccc(NC(=S)NC2CCSc3ccccc32)c1 (configuration not stated),30,0,-23,10,5,19
COc1ccc(C2=Nn3c(nnc3-c3ccccc3Cl)SC2)cc1OCC1CC1,40,-24,24,37,36,54
CC(C)c1ccc(Oc2cccc3c2S(=O)(=O)N(C2CCCC2)CC(COCc2ccccc2)O3)cc1 (configuration not stated),3,5,1,4,12,86*
CC(C)OC(=O)CSc1nc2ncc(Cl)cc2[nH]1,0,0,-21,0,-6,-9
COc1cccc(O)c1CN1CCC(C(=O)Nc2ccc(-c3cccc(C)c3)cc2)CC1,20,-32,-4,106*,34,11
Cc1c(C(=O)N2CCN(c3ccccc3)CC2)sc2ncnc(N3CCN(c4ccccn4)CC3)c12,-13,-11,13,56*,27,15
COc1ccc(CCNc2ncnc3sccc23)cc1OC,-27,-7,-4,-11,23,91*
Cc1onc(-c2c(F)cccc2Cl)c1C(=O)NC(C)c1ccccc1 (configuration not stated),-18,2,5,10,7,-5
COc1ccc(-c2nc3ccc(Cl)cn3c2Cc2ccsc2)cc1OC,-8,-12,-72,-29,.,7
N/C(Cc1ccccc1)=N\OC(=O)c1cccc2ccccc12,1,-1,-42,78*,8,-9
C#CCOCCOCCOCCNc1nc(N2CCN(C(=O)CCCCCCCCCCNC(=O)Cn3cc(CCCCCN)nn3)CC2)nc(N2CCN(C(=O)CCCCCCCCCCNC(=O)[C@@H]([C@H](C)O)n3cc(C)nn3)CC2)n1,-2,-3,-6,35,35,-33
CCCNc1ncc2c(=O)[nH][nH]c(=O)c2n1,4,13,7,13,8,-14
O=C(Nc1ccc(Oc2cccnc2)cc1)C1CCN(Cc2cc(Cl)ccc2O)CC1,18,-2,14,16,29,63
CCCCCCOC(=O)c1ccc(N)cc1,-1,8,-298,-317,-46,-98
O=C1N=c2ccccc2=C1c1sc(=S)n(Cc2ccccc2Cl)c1O,-1,5,17,83*,24,49
